Experimental data reported in PubChem BioAssay AID1159580 (chemical genetic matrix, 2015).
Screen size: about 5,500 compounds; about 2,000 (36%) were called active. About 18% were inconclusive and are not listed. No stated cut-off is given here; in the data, active means normalized growth mostly below about 0.91 (no sharp cut-off); inconclusive means no clear call, values can overlap the other calls; inactive means mostly above about 0.92. The list shows a part of the results.

Assay: chemical genetic growth profiling, strain panel (AID 1159580);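 further: tested at 20 µM; growth read once vehicle control cultures reached saturation at 30 °C; 1 = growth at the plate median or of vehicle wells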
Conditions: growth OD

Measured: normalized growth

O=C(Cc1cccs1)NC1C(=O)N2C(C(=O)[O-])=C(C[n+]3ccccc3)CSC12 (stereo unspecified)
inactive: S. cerevisiae deletion strains, locus YJR075W, strain HOC1, stronger effect = lower value 1.01 | S. cerevisiae deletion strains, locus YKL009W, strain mrt4, stronger effect = lower value 0.989 | S. cerevisiae deletion strains, locus YKL068W, stronger effect = lower value 1.01 | S. cerevisiae deletion strains, locus YKL085W, strain MDH1 (second series), stronger effect = lower value 1 | S. cerevisiae deletion strains, locus YKL085W, strain MDH1, stronger effect = lower value 1 | S. cerevisiae deletion strains, locus YKL160W, strain elf1, stronger effect = lower value 1 | S. cerevisiae deletion strains, locus YKL190W, strain CNB1, stronger effect = lower value 1.01 | S. cerevisiae deletion strains, locus YKR001C, strain vps1, stronger effect = lower value 0.992 | S. cerevisiae deletion strains, locus YKR026C, strain gcn3, stronger effect = lower value 0.988 | S. cerevisiae deletion strains, locus YKR091W, strain srl3, stronger effect = lower value 0.985 | S. cerevisiae deletion strains, locus YLL001W, strain dnm1, stronger effect = lower value 0.979 | S. cerevisiae deletion strains, locus YLL026W, stronger effect = lower value 0.997 | S. cerevisiae deletion strains, locus YLL041C, strain sdh2, stronger effect = lower value 0.994 | S. cerevisiae deletion strains, locus YLR027C, strain aat2, stronger effect = lower value 0.989 | S. cerevisiae deletion strains, locus YLR039C, strain RIC1, stronger effect = lower value 1.01 | S. cerevisiae deletion strains, locus YLR058C, strain SHM2, stronger effect = lower value 0.99 | S. cerevisiae deletion strains, locus YLR102C, strain apc9, stronger effect = lower value 0.997 | S. cerevisiae deletion strains, locus YLR221C, strain rsa3, stronger effect = lower value 0.99 | S. cerevisiae deletion strains, locus YLR258W, strain gsy2, stronger effect = lower value 0.986 | S. cerevisiae deletion strains, locus YLR262C, strain YPT6 (second series), stronger effect = lower value 0.973 | S. cerevisiae deletion strains, locus YLR262C, strain YPT6, stronger effect = lower value 1.03 | S. cerevisiae deletion strains, locus YLR268W, strain sec22, stronger effect = lower value 0.979 | S. cerevisiae deletion strains, locus YLR320W, strain mms22, stronger effect = lower value 0.979 | S. cerevisiae deletion strains, locus YLR330W, strain CHS5, stronger effect = lower value 1.01 | S. cerevisiae deletion strains, locus YLR342W, strain FKS1 (second series), stronger effect = lower value 0.956 | S. cerevisiae deletion strains, locus YLR342W, strain FKS1, stronger effect = lower value 0.986 | S. cerevisiae deletion strains, locus YLR357W, strain rsc2, stronger effect = lower value 0.937 | S. cerevisiae deletion strains, locus YLR370C, strain arc18, stronger effect = lower value 0.989 | S. cerevisiae deletion strains, locus YLR371W, strain rom2, stronger effect = lower value 0.985 | S. cerevisiae deletion strains, locus YLR384C, strain iki3, stronger effect = lower value 0.974 | S. cerevisiae deletion strains, locus YLR418C, strain cdc73, stronger effect = lower value 0.949 | S. cerevisiae deletion strains, locus YML016C, strain PPZ1, stronger effect = lower value 0.999 | S. cerevisiae deletion strains, locus YML032C, strain rad52, stronger effect = lower value 0.973 | S. cerevisiae deletion strains, locus YML120C, strain ndi1, stronger effect = lower value 1 | S. cerevisiae deletion strains, locus YML124C, strain tub3, stronger effect = lower value 0.999 | S. cerevisiae deletion strains, locus YMR058W, strain fet3, stronger effect = lower value 0.984 | S. cerevisiae deletion strains, locus YMR078C, strain ctf18, stronger effect = lower value 0.999 | S. cerevisiae deletion strains, locus YMR125W, strain sto1, stronger effect = lower value 0.983 | S. cerevisiae deletion strains, locus YMR129W, stronger effect = lower value 1 | S. cerevisiae deletion strains, locus YMR205C, strain PFK2, stronger effect = lower value 0.978 | S. cerevisiae deletion strains, locus YMR223W, strain ubp8, stronger effect = lower value 0.982 | S. cerevisiae deletion strains, locus YMR231W, strain pep5, stronger effect = lower value 0.991 | S. cerevisiae deletion strains, locus YMR307W, strain GAS1, stronger effect = lower value 0.997 | S. cerevisiae deletion strains, locus YNL067W, strain RPL9B, stronger effect = lower value 1.02 | S. cerevisiae deletion strains, locus YNL071W, strain lat1, stronger effect = lower value 0.999 | S. cerevisiae deletion strains, locus YNL128W, strain TEP1, stronger effect = lower value 1.01 | S. cerevisiae deletion strains, locus YNL153C, strain GIM3, stronger effect = lower value 1.03 | S. cerevisiae deletion strains, locus YNL209W, strain ssb2, stronger effect = lower value 0.984 | S. cerevisiae deletion strains, locus YNL233W, strain BNI4, stronger effect = lower value 1.02 | S. cerevisiae deletion strains, locus YNL248C, strain rpa49, stronger effect = lower value 0.985 | S. cerevisiae deletion strains, locus YNL250W, strain rad50, stronger effect = lower value 0.972 | S. cerevisiae deletion strains, locus YNL271C, strain bni1, stronger effect = lower value 0.992 | S. cerevisiae deletion strains, locus YNL298W, strain CLA4, stronger effect = lower value 0.986 | S. cerevisiae deletion strains, locus YNL307C, strain MCK1, stronger effect = lower value 0.991 | S. cerevisiae deletion strains, locus YNL322C, strain KRE1 (second series), stronger effect = lower value 0.985 | S. cerevisiae deletion strains, locus YNL322C, strain KRE1, stronger effect = lower value 1 | S. cerevisiae deletion strains, locus YNR049C, strain mso1, stronger effect = lower value 0.975 | S. cerevisiae deletion strains, locus YNR052C, strain pop2, stronger effect = lower value 0.989 | S. cerevisiae deletion strains, locus YOL006C, strain TOP1, stronger effect = lower value 1.02 | S. cerevisiae deletion strains, locus YOL012C, strain htz1 0.724 | S. cerevisiae deletion strains, locus YOL147C, strain pex11, stronger effect = lower value 0.992 | S. cerevisiae deletion strains, locus YOR001W, strain rrp6, stronger effect = lower value 0.988 | S. cerevisiae deletion strains, locus YOR061W, strain CKA2, stronger effect = lower value 1 | S. cerevisiae deletion strains, locus YOR069W, strain VPS5, stronger effect = lower value 1 | S. cerevisiae deletion strains, locus YOR070C, strain gyp1, stronger effect = lower value 0.974 | S. cerevisiae deletion strains, locus YOR080W, strain dia2, stronger effect = lower value 0.971 | S. cerevisiae deletion strains, locus YOR083W, strain WHI5, stronger effect = lower value 0.974 | S. cerevisiae deletion strains, locus YOR106W, strain vam3, stronger effect = lower value 0.973 | S. cerevisiae deletion strains, locus YOR136W, strain idh2, stronger effect = lower value 0.998 | S. cerevisiae deletion strains, locus YOR144C, strain elg1, stronger effect = lower value 0.997 | S. cerevisiae deletion strains, locus YOR184W, strain ser1, stronger effect = lower value 0.983 | S. cerevisiae deletion strains, locus YOR265W, strain rbl2, stronger effect = lower value 1 | S. cerevisiae deletion strains, locus YOR270C, strain vph1, stronger effect = lower value 0.942 | S. cerevisiae deletion strains, locus YOR290C, strain snf2, stronger effect = lower value 0.991 | S. cerevisiae deletion strains, locus YOR316C, strain cot1, stronger effect = lower value 0.994 | S. cerevisiae deletion strains, locus YPL051W, strain arl3, stronger effect = lower value 0.983 | S. cerevisiae deletion strains, locus YPL055C, strain LGE1, stronger effect = lower value 1.03 | S. cerevisiae deletion strains, locus YPL078C, strain atp4, stronger effect = lower value 0.988 | S. cerevisiae deletion strains, locus YPL106C, strain sse1, stronger effect = lower value 0.939 | S. cerevisiae deletion strains, locus YPL240C, strain hsp82, stronger effect = lower value 0.992 | S. cerevisiae deletion strains, locus YPR119W, strain clb2, stronger effect = lower value 0.997 | S. cerevisiae deletion strains, locus YPR141C, strain kar3, stronger effect = lower value 1.01 | S. cerevisiae deletion strains, locus YPR163C, strain tif3, stronger effect = lower value 0.997 | S. cerevisiae deletion strains, locus YPR167C, strain met16, stronger effect = lower value 0.988 | S. cerevisiae deletion strains, strain wtn01, stronger effect = lower value 0.978 | S. cerevisiae strains, strain wild type, stronger effect = lower value 0.998
